About 2,000 (36%) of roughly 5,500 compounds were called active. Another 18% or so got no clear call; they are omitted. No stated cut-off is given here; in the data, active means normalized growth mostly below about 0.91 (no sharp cut-off); inconclusive means no clear call, values can overlap the other calls; inactive means mostly above about 0.92. The list shows a part of the results.
Assay: chemical genetic growth profiling, strain panel (AID 1159580);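 further: tested at 20 µM; growth read once vehicle control cultures reached saturation at 30 °C; 1 = growth at the plate median or of vehicle wells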
Details: S. cerevisiae deletion strains, growth OD

Measured: normalized growth

CC1CC[C@@]2(OC1)O[C@H]1CC3C4CC[C@@H]5CC(=O)CC[C@]5(C)C4CC[C@]3(C)[C@H]1[C@@H]2C (stereo not given in full)
inactive: locus YBR021W, strain FUR4, stronger effect = lower value 1.01 | locus YBR229C, strain ROT2, stronger effect = lower value 1.01 | locus YCL029C, strain bik1, stronger effect = lower value 1.01 | locus YDL035C, strain GPR1, stronger effect = lower value 1.05 | locus YDL074C, strain BRE1, stronger effect = lower value 1.04 | locus YDL101C, strain DUN1, stronger effect = lower value 0.975 | locus YDL134C, strain PPH21, stronger effect = lower value 0.982 | locus YDL185W, strain tfp1, stronger effect = lower value 0.982 | locus YDL192W, strain arf1, stronger effect = lower value 1.01 | locus YDR101C, strain arx1, stronger effect = lower value 1.02 | locus YDR150W, strain NUM1, stronger effect = lower value 1 | locus YDR162C, strain NBP2, stronger effect = lower value 1 | locus YDR318W, strain mcm21, stronger effect = lower value 1 | locus YDR388W, stronger effect = lower value 0.993 | locus YDR502C, strain sam2, stronger effect = lower value 0.974 | locus YER110C, stronger effect = lower value 0.994 | locus YER155C, strain BEM2, stronger effect = lower value 0.985 | locus YER167W, strain BCK2, stronger effect = lower value 1 | locus YGL078C, strain dbp3, stronger effect = lower value 0.963 | locus YGL086W, strain mad1, stronger effect = lower value 0.989 | locus YGL248W, strain PDE1, stronger effect = lower value 0.973 | locus YGR078C, strain PAC10, stronger effect = lower value 0.993 | locus YGR135W, strain pre9, stronger effect = lower value 0.948 | locus YGR252W, strain gcn5, stronger effect = lower value 0.997 | locus YHR079C, strain IRE1 (second series), stronger effect = lower value 0.996 | locus YHR094C, strain hxt1, stronger effect = lower value 0.985 | locus YHR129C, strain ARP1, stronger effect = lower value 0.996 | locus YHR200W, strain rpn10, stronger effect = lower value 0.987 | locus YIL066C, strain RNR3, stronger effect = lower value 1.02 | locus YIL073C, strain SPO22, stronger effect = lower value 0.983 | locus YIL125W, strain kgd1, stronger effect = lower value 1 | locus YIR030C, strain dcg1, stronger effect = lower value 0.98 | locus YJL095W, strain BCK1, stronger effect = lower value 0.977 | locus YJL134W, strain LCB3, stronger effect = lower value 0.991 | locus YJL168C, strain set2, stronger effect = lower value 0.986 | locus YJL187C, strain SWE1 (second series), stronger effect = lower value 0.968 | locus YKL009W, strain mrt4, stronger effect = lower value 0.986 | locus YKL068W, stronger effect = lower value 0.985 | locus YKL085W, strain MDH1 (second series), stronger effect = lower value 0.984 | locus YKL085W, strain MDH1, stronger effect = lower value 0.984 | locus YKR001C, strain vps1, stronger effect = lower value 0.986 | locus YLR039C, strain RIC1, stronger effect = lower value 0.996 | locus YLR058C, strain SHM2, stronger effect = lower value 0.999 | locus YLR102C, strain apc9, stronger effect = lower value 0.984 | locus YLR268W, strain sec22, stronger effect = lower value 1.04 | locus YLR342W, strain FKS1 (second series), stronger effect = lower value 1.07 | locus YLR371W, strain rom2, stronger effect = lower value 1.01 | locus YLR418C, strain cdc73, stronger effect = lower value 0.942 | locus YML016C, strain PPZ1, stronger effect = lower value 0.988 | locus YML032C, strain rad52, stronger effect = lower value 1.01 | locus YML124C, strain tub3, stronger effect = lower value 0.995 | locus YMR078C, strain ctf18, stronger effect = lower value 0.985 | locus YMR223W, strain ubp8, stronger effect = lower value 0.996 | locus YMR307W, strain GAS1, stronger effect = lower value 0.94 | locus YNL067W, strain RPL9B, stronger effect = lower value 0.966 | locus YNL233W, strain BNI4, stronger effect = lower value 0.972 | locus YNL250W, strain rad50, stronger effect = lower value 0.929 | locus YNL271C, strain bni1, stronger effect = lower value 0.981 | locus YNL298W, strain CLA4, stronger effect = lower value 1 | locus YNL307C, strain MCK1, stronger effect = lower value 0.986 | locus YNR052C, strain pop2, stronger effect = lower value 0.972 | locus YOL006C, strain TOP1, stronger effect = lower value 1.16 | locus YOL012C, strain htz1 1.11 | locus YOL147C, strain pex11, stronger effect = lower value 1.01 | locus YOR061W, strain CKA2, stronger effect = lower value 1.01 | locus YOR069W, strain VPS5, stronger effect = lower value 0.989 | locus YOR136W, strain idh2, stronger effect = lower value 0.992 | locus YOR144C, strain elg1, stronger effect = lower value 0.992 | locus YOR184W, strain ser1, stronger effect = lower value 1.06 | locus YOR316C, strain cot1, stronger effect = lower value 0.986 | locus YPR119W, strain clb2, stronger effect = lower value 0.985 | locus YPR141C, strain kar3, stronger effect = lower value 0.973 | locus YPR163C, strain tif3, stronger effect = lower value 0.993 | locus YPR167C, strain met16, stronger effect = lower value 0.985 | strain wtn01, stronger effect = lower value 1.01

— PubChem BioAssay AID1159580 (chemical genetic matrix, 2015)
